The record followed here is PubChem BioAssay.

SMILES strings stand for the structures. Results filed as inconclusive are left out. Values without a mark were called inactive.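 Rule for the calls: active = cell viability at or below a set limit in both duplicate runs, the limit being the all-compound median minus 4 SD (cut at about 23% in these data, passing the limit was not always enough); inconclusive = no clear call, values can overlap the other calls; inactive = the rest.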

The assay is described as follows: growth suppression of beta-catenin knockout HCT116, pilot screen, human colon tumor cells (AID 823).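 Note: 0% = wells killed by 20 µM Hyamine and 100% = untreated DMSO cell wells.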 As to conditions: CellTiter-Glo, 60 h, at 10 µM, active compounds read low. In general terms: Cellular ATP, detected with luciferase, serves as a proxy for viable cell number.
Usually viability stands for a read-out of living cells in per cent, often relative to untreated cells. As to `CCCCOC(=O)c1ccc(NC(=O)CSCc2n[nH]c(=O)[nH]2)cc1`, the viability is 98.3%. For `CCNc1nc(NCC)nc(-n2nc(C)cc2C)n1`, the viability is 100%.

Consider `CCOC(=O)c1cc(NC(=O)NCc2ccco2)c(C)nc1C`, for which the viability is 105%. `COc1cc2c(=O)n(Cc3ccccc3)c(=O)n(CC(=O)NCC3CCCO3)c2cc1OC` (configuration not stated): the viability was 97.9%.

With `CCC(CO)N=CC1=C(O)CC(C)(C)CC1=O` (configuration not stated), the viability is 102%.

In the case of `COC(=O)CCSCC(=O)Nc1nnc(C)s1`, the viability is 108%.

Turning to `COc1cc(OC)nc(NC(=O)C(C)C)n1`, the viability was 104%. The value for `CC(NC(=O)c1ccco1)C(c1cccs1)N1CCOCC1` (configuration not stated) was 101%; that for `CCn1ccnc1C(O)c1cccc(OC)c1OC` (configuration not stated) was 108%. On to `Cc1cc(C)nc(SCC(=O)Oc2ccc3oc(=O)cc(C)c3c2)n1`, for which the viability was 97%.

Regarding `CCCCCn1c(N(C)Cc2ccccc2)nc2c1c(=O)[nH]c(=O)n2C`, the viability was 74%.

`Cc1cc(C)cc(-n2cc3c(=O)n(C)c(=O)n(C)c3c2)c1`: the viability was 102%. With `O=C(C1CC(=O)N(C2CCCC2)C1)N1CCN(c2ccc(F)cc2)CC1` (configuration not stated) the figure was 94.3%; with `COC(=O)C1=CN(C)C=C(C(=O)OC)C1c1ccsc1`, 104%.

For the compound `CCCC(=O)c1c(NC)cc(C)oc1=O`, the viability was 97.2%.

Regarding `CCOc1cccc(C2c3c(oc4ccccc4c3=O)C(=O)N2c2ccccn2)c1` (configuration not stated), the viability was 95.6%. In the case of `CN(C)CCNC(=O)c1ccc2c(c1)N(Cc1ccc(F)cc1)CCS2`, the viability is 47.8%.
